PubChem BioAssay (NCI)
This is part of a sample that, as a whole, favours compounds with a hit. Of some 79,000 tested, about 15% had one in any assay. Unmarked numbers belong to inactive results. Calls of active or inactive are those of the source. No stated cut-off is given here; in the data, active means growth inhibition above about 70%; inactive means the rest.

Experiments:
[1] = NCI Yeast Anticancer Drug Screen. Data for the rad50 strain (AID 155);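 further: 0% = growth of vehicle-only cultures of the same strain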; details: S. cerevisiae rad50 strain growth inhibition; at 50.0 µM; hits give high values
Summary of the method: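 Readout: growth inhibition relative to vehicle-treated cultures. Compound exposure was carried out in a genetically defined yeast strain deficient in DNA damage repair.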

[2] = NCI Yeast Anticancer Drug Screen. Data for the mec2-1 strain (AID 157); details: S. cerevisiae mec2-1 strain, at 50.0 µM, hits give high values
Summary of the method: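 Each compound was tested on mec2-1 yeast, a strain altered in DNA damage repair or cell cycle control. Growth inhibition is reported relative to vehicle.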

[3] = NCI Yeast Anticancer Drug Screen. Data for the sgs1 mgt1 strain (AID 161);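 further: 0% = growth of cultures given vehicle only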; details: S. cerevisiae sgs1 mgt1 strain, at 50.0 µM, hits give high values
Summary of the method: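 Test agents were incubated with a DNA-repair-mutant yeast strain. Growth was then read and compared against vehicle-treated controls.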

[4] = NCI Yeast Anticancer Drug Screen. Data for the cln2 rad14 strain (AID 165);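 further: 0% = growth equal to vehicle treated cultures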; details: S. cerevisiae cln2 rad14 strain, at 50.0 µM, hits give high values
Summary of the method: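 Test compounds were added to cln2 rad14 yeast cultures; inhibition of growth was then determined by comparison with vehicle treatment.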

[5] = NCI Yeast Anticancer Drug Screen. Data for the bub3 strain (AID 167); details: S. cerevisiae bub3 mutant strain, at 50.0 µM, hits give high values
Summary of the method: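 Readout: yeast growth inhibition, expressed relative to vehicle-only wells. The test organism is a mutant strain from a panel with lesions in DNA repair or checkpoint genes.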

[6] = NCI Yeast Anticancer Drug Screen. Data for the mlh1 rad18 strain (AID 175); details: S. cerevisiae mlh1 rad18 strain growth inhibition; at 50.0 µM; hits give high values
Summary of the method: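 Inhibition values reflect reduced growth of mutant yeast versus vehicle-treated controls following compound exposure; the mutations affect DNA damage repair.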

Row | Compound | growth inhibition [1] | growth inhibition [2] [%] | growth inhibition [3] | growth inhibition [4] [%] | growth inhibition [5] [%] | growth inhibition [6]
1 | COc1c(-c2cccs2)oc2c(CC(=O)O)cccc2c1=O | 10.9% | -10.8 | 28.1% | 5.9 | 17.7 | -26%
2 | CCN=C1Nc2ccccc2-n2c(nn3nc4ccccc4c23)N1CC | -13.1% | -26.4 | -42% | -24.3 | -41 | -51.7%
3 | O=C(Nc1ccc(Cl)c(Cl)c1)c1ccc(C(=O)Nc2ccc(Cl)c(Cl)c2)cc1 | 8.35% | 19.1 | 25.1% | -18.9 | -4.85 | 30.3%
4 | COC(=O)C(N)CO (stereo unspecified) | -40.5% | -27 | -39.8% | 4.35 | -34.8 | -26.1%
5 | CSc1nc(=O)cc(N)n1C | 1.65% | -1.55 | 9.55% | -23.7 | -7.2 | 7.9%
6 | Nc1ncc2c(n1)SCC2 | -10.3% | -5.8 | -8.25% | -19.7 | -17.6 | -19.6%
7 | CCN(CC)CCCC(C)NC(=O)c1ccc2c(c1O)C(=O)c1ccccc1C2=O (stereo unspecified) | 64% | -7.75 | 65.6% | 58.5 | 30.1 | 84.6% (active)
8 | CC(C)CCOC(=O)N(C)c1ccccc1 | 9.3% | 0.2 | 10.3% | -17.9 | -24 | -9.8%
9 | O=C(/C=C/c1ccc(O)cc1)OC[C@@H](O)COC1OC(CO)C(O)C(O)C1O (stereo partly specified) | -5.8% | -5.05 | -4.35% | 6.8 | 8.2 | -3.65%
10 | CC(=O)/C=C/C=C/c1ccco1 | -0.85% | 1.3 | 9.15% | -9.7 | 10.4 | 11.6%
11 | CC(C)C(=O)c1ccccc1Cl | 2.85% | -7.05 | -2.45% | -0.35 | 2.7 | -8%
12 | Cc1nc2ccc(S(=O)(=O)Nc3ccccc3Cl)cc2c(=O)n1NC(=O)CNc1ccccc1Cl | 26.4% | 0.2 | 13.4% | 6.95 | 21.8 | 21.3%
13 | CCOc1ccccc1NC(=O)c1c(Br)c(Br)c(Br)c(Br)c1C(=O)O | 5.6% | -16.8 | -1.8% | -4.15 | 6.05 | -17.6%
14 | COc1c2ccoc2cc2oc(=O)ccc12 | 10% | -7.1 | 12.8% | 14.3 | 22.4 | 20.4%
15 | O=C(CN1C(=O)c2ccccc2C1=O)C(O)CN1C(=O)c2ccccc2C1=O (stereo unspecified) | 2.5% | 0.6 | 2.05% | 27.9 | 11.4 | 14.6%
16 | Nc1nc(N)c2nc(-c3ccc([N+](=O)[O-])cc3)c(Cl)nc2n1 | -8.2% | -16.3 | -11.9% | -44.9 | -27 | -28.7%
17 | COc1ccc(NC(=O)CC(=O)NN)cc1 | -5.4% | -0.05 | 3.4% | -1.5 | -9.55 | 9.2%
18 | C=C1C(=O)OC2/C=C(\C)CC(O)/C=C(/CO)CC(OC(=O)/C(C)=C/C)C12 (stereo unspecified) | -4.5% | -33.6 | -6.55% | -1.9 | -1.65 | -58.5%
19 | CC(=O)N/C(=C/c1ccccc1)C(=O)NC(C)(C)C | -13.1% | -6.15 | -9.85% | -4.25 | 1.2 | 0.05%
20 | O=C1OC(c2ccccc2)=N/C1=C\c1cc2c(cc1Cl)OCO2 | 4.05% | 11.7 | 16.1% | -25.3 | -5.7 | 20.1%
21 | CCCCCCC1NC(=S)N(c2ccccc2)C1=O (stereo unspecified) | -12.1% | 0.5 | 48.5% | -5 | 21.2 | -6.2%

Row | Compound | growth inhibition [1] | growth inhibition [2] [%] | growth inhibition [3] | growth inhibition [4] [%] | growth inhibition [5] [%] | growth inhibition [6]
22 | CN(CCN1CCOCC1)C(c1ccccc1)c1ccccc1 | 83.7% (active) | 66.3 | 87.9% (active) | 61.8 | 52.4 | 67.4%
23 | CC(COCc1ccccc1)NCc1ccccc1 (stereo unspecified) | -7.35% | -27.6 | 9.3% | -9.15 | -3.35 | 13.2%
24 | O=C(OCCCl)C1CC2C=CC1C2 (stereo unspecified) | -4.5% | -10.1 | 3.85% | 8.25 | -7.2 | -3.4%
25 | OC[C@@H]1C2CCC([C@@H]1CO)C2(Cc1ccccc1)Cc1ccccc1 | 5.9% | 26.9 | 9.45% | -73 | 4.95 | -11.2%
26 | Oc1ccc(Oc2cc3c(cc2Oc2ccc(O)cc2)-c2nc-3nc3[nH]c(nc4nc(nc5[nH]c(n2)c2cc(Oc6ccc(O)cc6)c(Oc6ccc(O)cc6)cc52)-c2cc(Oc5ccc(O)cc5)c(Oc5ccc(O)cc5)cc2-4)c2cc(Oc4ccc(O)cc4)c(Oc4ccc(O)cc4)cc32)cc1 | -94.7% | -56.7 | -119% | -99.7 | -80.5 | -104%
27 | CC12C(=O)OC3CCC1CC32 (stereo unspecified) | 10.8% | 7.1 | -5.85% | -26.6 | 6.65 | 2.95%
28 | CC1([C@H]2CC[C@H]3[C@@H]4CC[C@H]5OC(=O)CC[C@]5(C)[C@H]4CC[C@]23C)SCCS1 | 20.7% | -19 | 12.5% | 8.6 | 8.55 | 14.8%
29 | Cc1cc2c(=O)c3ccc(Cl)cc3[nH]c2c(C(N)=O)c1C | 22.2% | 7.4 | 14.5% | 26.3 | 6.6 | 13.3%
30 | O=P(O)(O)Oc1ccc(NCCO)cc1 | -9.5% | -5 | 3.3% | 17.4 | 7.55 | -13.9%
31 | NCCCCCCCCCCC(=O)O | -7.25% | -7.6 | -10.7% | -11.2 | -5.9 | -2.8%
32 | Cc1cccc(-n2c(CC#N)n[nH]c2=S)c1 | 21% | -21.8 | -0.4% | 3.15 | 5.2 | 5.45%
33 | O=C(Cl)c1cc(Cl)cc(Cl)c1Br | 12.9% | 4.7 | 34.5% | 17.6 | 15.9 | 25.7%
34 | CC(=O)C1OC1c1ccccn1 (stereo unspecified) | -5.15% | 3.7 | -9.5% | 55.8 | 3.4 | 3.35%
35 | COc1cc(/C=C\c2ccc(SC)cc2)cc(OC)c1OC | 26.4% | 20.6 | 28.9% | 15.3 | 16.8 | -57.9%
36 | O=[n+]1c2c(n([O-])c3ccccc31)CCCCC2 | 19.6% | -12.7 | -1.9% | -32.5 | -8.35 | -2.85%
37 | CCOC(=O)c1ncc(Cl)cc1NC(=O)CC(=O)Nc1cc(Cl)cnc1C(=O)OCC | 59.8% | -8 | 32.5% | -31.1 | 1.1 | 20.3%
38 | CC(C)(C)[Si](C)(C)Oc1cc(CO)cc2c1cc(=N)o[n+]2[O-] | -27.6% | -12.9 | -23.2% | -30.9 | -1.15 | -31.2%
39 | CN(CC(=O)c1ccc(I)cc1)Cc1ccccc1 | 28.1% | -1.25 | 16.4% | -5.9 | 12.8 | 45.7%
40 | O=S(=O)(O)ON=C1c2ccccc2-c2ccccc21 | 0.6% | -10.7 | 10.4% | 10.4 | 6.55 | -13.6%
41 | Nc1c(N2CCCCC2)c(=O)nc2[nH]/c(=C\c3ccco3)c(=O)n12 | 5.45% | -26.1 | 10.9% | -21.4 | 8.8 | -7.6%
